According to PubChem BioAssay AID485297 (National Center for Advancing Translational Sciences (NCATS), 2010):
About 9,100 (2.8%) of roughly 320,000 compounds were called active. About 3% were inconclusive and are not listed. The call rests on the fitted dose curve; in most records, active means well fitted activation curve with a large enough effect; inconclusive means small, poorly fitted or top-dose-only effect; inactive means no such curve, though single readings can be large or run the other way. Many of the other results were omitted from the sample, so actives are more common in it than they were.

Assay: qHTS Assay for Rab9 Promoter Activators; further: nearly all actives have a fitted effect of over 60% in size; on activation, negative = inhibition: % of control where 0% means no effect
Details: Huh7 Rab9 promoter-luciferase reporter, luminescence, 24 h; series mostly up to 9.22 µM; activation, negative = inhibition: at the top concentration
Outline: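 Huh7 cells stably carrying Rab9 promoter–luciferase reporter, plated 1500 cells/well, compound added after 2 h and incubated 24 h at 37 °C; luciferase luminescence then read after 10 min with detection reagent.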
Potency means the concentration at half of the fitted maximal effect.

Row | SMILES | Potency | activation, negative = inhibition
1 | COc1ccccc1N1CC(C(=O)NCCN2C(=O)S/C(=C\c3cccnc3)C2=O)CC1=O (stereo not given) |  | -3.77% (inactive)
2 | CNC(=O)C1CC(=O)N(c2ccc(OCC(=O)Nc3ccccc3C)cc2)C1 (stereo not given) |  | 5.32% (inactive)
3 | O=C(O)c1cccc(NC(=S)N/N=C/c2c[nH]c3ccccc23)c1 | 3.55 µM (active) | 
4 | CCOC(=O)c1sc(=NC(=O)/C=C/c2cccs2)n(C)c1C | 2.82 µM (active) | 
5 | O=C(CCc1ccccc1)Nc1ncc([N+](=O)[O-])s1 | 2.24 µM (active) | 
6 | CC(C)N(Cc1nnc(-c2ccccc2Br)o1)C(=O)c1cc(Cl)nc2ccccc12 |  | -1.96% (inactive)
7 | Cc1ccc(C(=O)Oc2coc(CSc3nnc(NC(=O)c4cccs4)s3)cc2=O)cc1C |  | 2.51% (inactive)
8 | Clc1ccc(Nc2nc(-c3cccs3)cs2)nc1 | 3.16 µM (active) | 
9 | COc1ccc(C)cc1NC(=O)CN1c2cccc3cccc(c23)S1(=O)=O |  | 1.82% (inactive)
10 | O=C1/C(=C/c2ccc3c(c2)OCO3)CCC/C1=C\c1ccc2c(c1)OCO2 |  | -1.72% (inactive)
11 | COC(=O)C1=C(C)NC(=S)NC1c1ccc(OCC(=O)N2CC(C)OC(C)C2)c(OC)c1 (stereo not given) |  | -3.17% (inactive)
12 | c1cnc(N2CCN(c3ccc4ccccc4n3)CC2)nc1 | 3.16 µM (active) | 
13 | CC(OC(=O)Cc1ccc(F)cc1)C(=O)N1CCc2ccccc21 (stereo not given) |  | 1.57% (inactive)
14 | CCOc1ccc(S(=O)(=O)N2CCCCC2)cc1NC(=O)CN1CCCC1c1cccs1 (stereo not given) |  | -24.3% (inactive)
15 | COc1cccc(NC(=O)CN(C)C(=O)c2cc(C3CC3)nn2-c2ccccc2)c1 |  | 6.6% (inactive)
16 | O=C(c1ccncc1)N1CCN(c2ccc3ccccc3n2)CC1 |  | -12.5% (inactive)
17 | CC(C)CNC(=O)C(=O)Nc1ccc(N(C)C)cc1 | 3.16 µM (active) | 
18 | O=C(N/N=C/c1c[nH]c2ccccc12)c1cc2ccccc2o1 |  | -3.56% (inactive)
19 | O=C1C=C(c2cccc(Cl)c2)C[C@@H](c2ccc(F)cc2)C1 |  | -3% (inactive)
20 | O=C(c1ccc(Cl)nc1)N1CCN(S(=O)(=O)c2ccc3c(c2)OCCO3)CC1 |  | 1.05% (inactive)
21 | Cc1ccc(C(=O)Nc2ccc(NC(=O)c3cccs3)cc2)c(C)c1 |  | -2.4% (inactive)
22 | CCOc1ccc2nc(C(=O)N3CCCC(C)C3)sc2c1 (stereo not given) | 1.78 µM (active) | 

Row | SMILES | Potency | activation, negative = inhibition
23 | O=C(Nc1cccc(NC(=O)c2cccc(F)c2)c1)c1ccccc1 |  | -7.19% (inactive)
24 | CC1CCCN(c2ccc(C(=O)NCCc3ccccc3)cn2)C1 (stereo not given) | 2.51 µM (active) | 
25 | O=C(Nc1nnc(-c2ccccc2F)s1)c1ccccc1F | 0.708 µM (active) | 
26 | Cc1ccc(OCC(=O)N2CCN(S(=O)(=O)c3ccc(Cl)s3)CC2)cc1C |  | -6.05% (inactive)
27 | COc1ccc(C(=O)NNC(=O)c2cnccn2)cc1[N+](=O)[O-] |  | 0.405% (inactive)
28 | CN(CC(=O)NCc1ccc(Cl)cc1)S(=O)(=O)c1cccs1 |  | 0.449% (inactive)
29 | Cc1ccc(OCC(=O)Nc2nnc(-c3ccco3)s2)cc1 |  | 0.409% (inactive)
30 | C/C(=N\Nc1cccc(C(=O)O)c1)c1ccc2c(c1)Nc1ccccc1S2 | 3.16 µM (active) | 
31 | CC1CCN(C(=O)/C(=C\c2ccccc2F)NC(=O)c2ccccc2)CC1 |  | -2.18% (inactive)
32 | O=C(CCc1ccccc1Cl)Nc1ccc(S(=O)(=O)Nc2nccs2)cc1 |  | -4.37% (inactive)
33 | Cc1cccn2c(=O)nc(SCC(=O)NCc3ccccc3Cl)nc12 |  | -0.952% (inactive)
34 | CSCC[C@H](NC(=O)OC(C)(C)C)C(=O)N/N=C/c1cc2ccc(C)cc2nc1Cl |  | 0.316% (inactive)
35 | O=C(COC(=O)c1cc(S(=O)(=O)N2CCOCC2)ccc1Cl)NCCc1ccccc1 |  | 19.9% (inactive)
36 | CCn1nnnc1SCC(=O)c1ccc(C)cc1C | 3.55 µM (active) | 
37 | S=C(NNC(=S)NC1CC2CCC1C2)NC1CC2C=CC1C2 (stereo not given) |  | -0.185% (inactive)
38 | CC1CC(=O)Nc2ccccc2N1C(=O)COc1ccc2cc(Br)ccc2c1 (stereo not given) |  | 3.67% (inactive)
39 | COc1cc([N+](=O)[O-])ccc1NC(=O)COC(=O)CCOc1ccc(C)cc1 |  | -12.9% (inactive)
40 | COCc1nnc(NC(=O)c2ccc3c(c2)OCO3)s1 | 2.82 µM (active) | 
41 | C/C(=N\NS(=O)(=O)c1ccc(Br)cc1)c1cccs1 |  | -7.45% (inactive)
42 | CCC(=O)c1ccc(OCC(=O)Nc2ccc(N3CCCCC3)cc2)cc1 |  | 0.0254% (inactive)
43 | Cc1occc1-c1nnc(SCC(=O)NC2(C#N)CCCC2)n1C |  | -3.34% (inactive)
44 | CC(=O)c1cc(C#N)c(N2CC(C)OC(C)C2)nc1C (stereo not given) |  | -9.19% (inactive)

Row | SMILES | Potency | activation, negative = inhibition
45 | CCOc1ccc(NS(=O)(=O)c2ccc(Cl)c(C(=O)N(C)Cc3cccnc3)c2)cc1 |  | -4.89% (inactive)
46 | CN(C(=O)c1ccccn1)c1nnc(-c2ccccn2)s1 | 3.55 µM (active) | 
47 | O=C(Cn1c(-c2cncs2)nc2ccccc21)NC1CCCC1 |  | -3.47% (inactive)
48 | COc1ccc2ccn(C)c2c1 |  | -0.692% (inactive)
49 | COc1ccc(CCC(=O)N2CCN(S(=O)(=O)c3ccc(OC)cc3)CC2)cc1 |  | -3.76% (inactive)
50 | Cc1cc(NS(=O)(=O)c2ccc(NC(=O)c3cccnc3)cc2)nc(C)n1 |  | -0.278% (inactive)
51 | Cc1ccc(NNC(=O)c2cccs2)cc1Cl |  | 0.177% (inactive)
52 | Clc1ccc2nc(CSc3ccccc3)cn2c1 | 0.316 µM (active) | 
53 | Cc1cc(C(=O)COC(=O)CCCN2C(=O)c3ccccc3C2=O)c(C)n1C |  | -6.04% (inactive)
54 | Cc1ccc(C(=O)NNC(=O)c2ccc3c(c2)OCCO3)cc1 | 3.98 µM (active) | 
55 | Cc1ccc(OCc2cc(C(=O)N(C)CCc3ccccc3)no2)cc1C | 3.98 µM (active) | 
56 | COC(=O)CSc1nc2ccccc2c(=O)n1Cc1ccccc1 |  | -0.304% (inactive)
57 | Cc1cc(C(=O)CSc2nc(N)cc(=O)[nH]2)c(C)n1Cc1ccco1 |  | -17.4% (inactive)
58 | COc1ccc(-c2nc(-c3ccccc3)no2)c(OC)c1 | 3.98 µM (active) | 
59 | CCn1c(SCC(=O)Nc2nccs2)nnc1-c1ccco1 |  | -18.2% (inactive)
60 | O=C(Nc1cccnc1Oc1ncnc2cc(Cl)ccc12)c1ccc(F)cc1 |  | -0.405% (inactive)
61 | CCCCN(C(=O)C(CCSC)N1C(=O)c2ccccc2C1=O)c1c(N)n(CCC)c(=O)[nH]c1=O (stereo not given) |  | 0.148% (inactive)
62 | Cn1c(N)c(C(=O)COC(=O)COc2ccc(Cl)cc2)c(=O)n(C)c1=O |  | -7.69% (inactive)
63 | C/C(CC(=O)Nc1ccc(N(C)C)cc1)=N\NC(=O)c1ccccc1F |  | -1.52% (inactive)
64 | COCCCNc1nc2c(-c3cccc(C)c3)nnn2c2ccc(Cl)cc12 |  | 12.4% (inactive)
65 | CCOCCCn1c(SCC(=O)Nc2cc(OC)ccc2OC)nc2ccccc2c1=O |  | -1.67% (inactive)
66 | CC(C)C(=O)Nc1cccc(C(=O)Nc2ccc3c(c2)OCO3)c1 | 1.12 µM (active) | 

Row | SMILES | Potency | activation, negative = inhibition
67 | O=C(Nc1cccc(Cl)c1)Nc1nnc(-c2ccccc2)o1 |  | -0.239% (inactive)
68 | CC(C)COC(=O)c1ccc(NC(=O)C2C3C=CC(C3)C2C(=O)O)cc1 (stereo not given) | 2.24 µM (active) | 
69 | CC(=O)Nc1ccc(-c2nc3ccccc3o2)cc1 | 1 µM (active) | 
70 | CCCCN(C(=O)c1nn(C)c(=O)c2ccccc12)c1c(N)n(CCC)c(=O)[nH]c1=O |  | -1.21% (inactive)
71 | CC(=O)c1cccc(NC(=O)C2COc3ccccc3O2)c1 (stereo not given) |  | 0.233% (inactive)
72 | Cc1sc2ncnc(SCC(=O)Nc3ccc(CN4CCCC4)cc3)c2c1C |  | -3.72% (inactive)
73 | COc1ccc(OC)c(NC(=O)c2cnn(-c3ccccc3Cl)c2NC(=O)c2ccco2)c1 |  | 3.75% (inactive)
74 | Cc1ccc(NC(=O)CN(C)CC(=O)Nc2cccc(F)c2)cc1[N+](=O)[O-] |  | -18.7% (inactive)
75 | CCN(C(=O)CSc1ncnc2sccc12)c1c(N)n(Cc2ccccc2)c(=O)[nH]c1=O |  | -3.4% (inactive)
76 | Cc1nc2ccccc2c(-c2ccccc2)c1C(=O)c1ccccc1 |  | -2.28% (inactive)
77 | CC(=O)Nc1ccc(C(=O)Nc2nc(-c3cc(C)n(Cc4ccccc4)c3C)cs2)cc1 |  | -1.86% (inactive)
78 | O=S(=O)(Nc1ccc(-n2cnnn2)cc1)c1ccc(Cl)cc1 |  | 2.76% (inactive)
79 | Cc1ccc(-c2cn(S(=O)(=O)c3cccc([N+](=O)[O-])c3)nc2N)cc1 |  | -1.36% (inactive)
80 | C=CCNc1cnn(-c2ccc(C)cc2)c(=O)c1Cl | 3.55 µM (active) | 
81 | CC(C)CCN1CCC(C)(NC(=O)c2ccccc2)C1=O (stereo not given) |  | -5.81% (inactive)
82 | Cc1cccc(C)c1NC(=O)C(Cl)C(=O)c1ccccc1 (stereo not given) |  | 0.571% (inactive)
83 | CC(=NCc1ccco1)C1=C(O)c2ccccc2C1=O |  | 27.3% (inactive)
84 | Cc1cc(C)nc(N/N=C/c2c(C)oc3ccccc23)n1 |  | -2.47% (inactive)
85 | CCc1cc(C(=O)Nc2nnc(C3CC3)s2)sc1C |  | 26.1% (inactive)
86 | Cc1ccccc1CSCC(=O)NC(=O)NC(C)(C)C |  | 7.27% (inactive)
87 | COc1ccc2nc(N3CCN(C(=O)c4ccc([N+](=O)[O-])o4)CC3)sc2c1 |  | 26.3% (inactive)
88 | COc1ccccc1CNC(=O)COC(=O)c1sc(C)nc1C |  | -3.97% (inactive)

Row | SMILES | Potency | activation, negative = inhibition
89 | O=C(NNC(=O)c1cc(S(=O)(=O)N2CCCCC2)ccc1Cl)c1ccccc1O |  | 1.25% (inactive)
90 | CCOc1ccc2nc(N(CCN(C)C)C(=O)c3ccc4ccccc4c3)sc2c1 |  | 0.0921% (inactive)
91 | CCN(CC)CCCNC(=O)COc1ccc2oc3c(c2c1)CCCC3 |  | 1.01% [at 1.84 µM] (inactive)
92 | Clc1ccc(-c2cc(-c3ccccn3)on2)c(Cl)c1 | 0.1 µM (active) | 
93 | Cc1ccc(S(=O)(=O)NCCC(=O)NCc2ccc(Cl)cc2)cc1C |  | -1.24% (inactive)
94 | Cc1cc(Cl)ccc1OCc1nc(-c2ccncc2)no1 | 2.82 µM (active) | 
95 | COc1ccc(Nc2nc(-c3ccccc3)cs2)cc1 | 2.51 µM (active) | 
96 | COc1ccc(N(CCC(=O)NCCc2ccccc2)S(=O)(=O)c2ccc(C)cc2C)cc1 |  | 20.1% (inactive)
97 | N#CC(=C1CCCC1)c1nc(-c2ccc(Cl)cc2)cs1 | 3.16 µM (active) | 
98 | COc1ccc(CC2c3cc(OC)c(OC)cc3CC[N+]2(C)CCC(=O)OCCCCCOC(=O)CC[N+]2(C)CCc3cc(OC)c(OC)cc3C2Cc2ccc(OC)c(OC)c2)cc1OC (stereo not given) |  | -6.08% (inactive)
99 | O=C1CCN(C(=S)NCCc2ccccc2)CC1 |  | -4.64% (inactive)
100 | O=C(COc1ccccc1O)NC1CCCC1 |  | -6.06% (inactive)
101 | Cc1cc(C)cc(-c2nnc(SCC(=O)NC3CC3)o2)c1 |  | 0.777% (inactive)
102 | Cc1ccc(/C=C/C(=O)OCC(=O)Nc2cccnc2Cl)cc1 |  | -2.71% (inactive)
103 | c1ccc(C2CCC(N3CCC(N4CCCCC4)CC3)CC2)cc1 (stereo not given) |  | -8.43% (inactive)
104 | Cc1ccc2nc(-c3ccc(NC(=O)c4cccnc4)cc3)oc2c1 | 0.199 µM (active) | 
105 | CC(C)(C)n1ncc2c(=O)n(Cc3c(Cl)cccc3Br)cnc21 |  | -2.66% (inactive)
106 | CC(=O)C[C@@H](O)CC(=O)[C@H]1OC(=O)CCCCCCc2ccccc21 |  | -3.17% (inactive)
107 | O=C(O)CSc1ccc(S(=O)(=O)N2CCCC2)cn1 |  | 9.49% (inactive)
108 | CCOC(=O)c1ccc(NC(=S)Nc2cc(C)cc(C)n2)cc1 |  | 8.83% (inactive)
109 | CCCCN(C(=O)C1=NN(c2cc(C)ccc2C)C(=O)CC1)c1c(N)n(CCC)c(=O)[nH]c1=O |  | 0.441% (inactive)
110 | Cc1ccc(NC(=O)C(C)Sc2nnc(C3CC3)n2C2CC2)cc1S(=O)(=O)N1CCOCC1 (stereo not given) |  | -1.7% (inactive)
